Mtb FBA inh: inhibits M. tuberculosis FBA enzyme | P9WQA3 | purified M. tuberculosis FBA, fluorescence read-out | inhibition, % at 1 µM | hit rate 2.3% among 360,000 | AID 588726; in the data active = inhibition above about 27%
Target sequence (P9WQA3 whole entry, looked up): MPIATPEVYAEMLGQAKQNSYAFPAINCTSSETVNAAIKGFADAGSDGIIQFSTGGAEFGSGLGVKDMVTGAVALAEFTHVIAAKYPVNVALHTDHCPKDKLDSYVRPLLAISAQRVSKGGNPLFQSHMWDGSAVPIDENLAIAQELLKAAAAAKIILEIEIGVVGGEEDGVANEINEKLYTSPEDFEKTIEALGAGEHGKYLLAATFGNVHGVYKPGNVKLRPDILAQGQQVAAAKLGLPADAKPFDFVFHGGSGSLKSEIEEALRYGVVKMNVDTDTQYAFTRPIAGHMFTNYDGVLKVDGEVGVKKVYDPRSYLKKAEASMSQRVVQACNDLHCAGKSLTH
GDH-TPI inh: inhibits GDH-TPI coupling enzymes, artifact for Mtb FBA screen; GDH-TPI coupled enzyme counterscreen, NADH absorbance; inhibition, % at 4.8 µM; hit rate 1.2% among 360,000; in the data active = inhibition above about 30%
Mtb hypoxia rep: inhibitors of hypoxia-regulated fluorescent reporter in Mycobacterium tuberculosis; M. tuberculosis hypoxia-regulated fluorescent reporter, fluorescence; fluorescence inhibition, % (concentration not given with the values); hit rate 0.1% among 300,000; in the data active = fluorescence inhibition mostly above about 23%, no sharp cut-off; inactive = mostly below about 17%
Mtb betalactam: beta-lactam sensitization of Mtb H37Rv | inhibition, % at 25 µM | hit rate 0.27% among 330,000 | AID 434955 | M. tuberculosis H37Rv growth with meropenem, percent inhibition; call rule not given here;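 note: growth measured after seven days incubation then overnight dye step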
VHR inh abs: inhibitors of human VHR1 phosphatase (DUSP3); inhibition, % at 13.3 µM; AID 1654; recombinant VHR phosphatase, pNPP absorbance; hit rate 0.52% among 290,000; in the data active = inhibition above about 50%
Target sequence (P51452 whole entry, looked up): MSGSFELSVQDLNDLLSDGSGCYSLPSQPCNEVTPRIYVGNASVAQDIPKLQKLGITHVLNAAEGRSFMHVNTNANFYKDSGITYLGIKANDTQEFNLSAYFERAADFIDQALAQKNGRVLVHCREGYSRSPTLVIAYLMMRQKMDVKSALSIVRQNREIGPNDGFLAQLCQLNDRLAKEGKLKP
Numbers stand for hits; - = inactive; . = no result shown; + = active, no number. Compounds with a hit are over-represented: about 3.6% of the library has one in this group of screens.

SMILES	Mtb FBA inh	GDH-TPI inh	Mtb hypoxia rep	Mtb betalactam	VHR inh abs
O=C(NCc1nc2ccccc2[nH]1)C1=CC(c2ccccc2)CC(OCCCCO)O1 (configuration not stated)	.	.	-	.	.
O=[N+]([O-])c1ccc(NN=Cc2cccc(O)c2)nc1	-	-	-	.	.
CC(C)C[C@H]1CNC(=S)N1CC1CCCN1C[C@H](Cc1ccccc1)N1C[C@H](Cc2ccc(O)cc2)N(CC2CCCCCC2)C1=S (some centres not stated)	-	32	.	.	.
O=C(CCC1CCCCC1)NCCN1C2=NCC(Cc3ccc(O)cc3)N2CC1Cc1ccc(O)cc1 (configuration not stated)	.	.	-	.	.
CC1C2(C)OC(=N)C(C#N)(C(C)O2)C1(C#N)C#N (configuration not stated)	128	-	-	-	-
Cc1cc2nccc(-c3ccc(F)cc3)n2n1	-	-	-	-	-
COc1cccc(CC(=O)NC2CCCN(Cc3ccc(Cl)cc3)C2)c1 (configuration not stated)	-	-	-	-	53.3
CN(C(=O)CSc1nc2sc3c(c2c(=O)n1C)CCC3)C1CCS(=O)(=O)C1 (configuration not stated)	-	-	-	-	.
CN1CC(C(=O)N[C@]2(C)O[C@@]3(O)C4CCCN4C(=O)C(Cc4ccccc4)N3C2=O)CC2c3cccc4[nH]cc(c34)CC21 (some centres not stated)	.	.	-	.	.
C[C@@]12C(=O)N(c3cccc(F)c3)C(=O)N1C(c1ccc(Cl)cc1)C1C(=O)N(C3CCCCC3)C(=O)C12 (some centres not stated)	.	.	-	.	.
COc1ccc(N=C2SC(=Cc3cccs3)C(=O)N2CC(C)C)cc1	.	.	-	.	.
O=C(NCC1CCCO1)c1cc(-c2ccco2)nc2ccccc12 (configuration not stated)	183	-	-	-	-
COc1cc(C=NNC(=O)C2CCN(CC(O)COCc3ccccc3)CC2)cc(OC)c1OC (configuration not stated)	.	.	-	.	.
Fc1cccc2sc(Nc3nc4c(F)cccc4s3)nc12	-	-	.	-	-
Cc1ccc2nc(SCC(=O)Nc3nonc3C)[nH]c2c1	-	-	-	-	54
Cn1c2ccccc2c2c(C(=O)O)cn(C3CCCC3)c(=O)c21	-	-	-	-	-
COc1ccc2c3c(c(=O)oc2c1OCC(N)=O)CCCC3	75	-	-	-	-
CC(C)(NO)C(=NO)c1ccc(Br)cc1	.	.	-	.	.
COc1cccc(NC(=O)c2cccnc2)c1	-	-	.	-	-
COc1cc(C=NNC(=O)Cn2cnc3ccccc3c2=O)ccc1O	.	.	-	.	.
CC(=NNC(=O)c1ccc(COc2ccccc2)cc1)c1ccncc1	.	.	-	.	.
COCCCNC(=S)N/N=C/c1ccc(O)cc1O	-	33.2	.	-	-
Cc1cc(C)nc(N/N=C/C2=C(N3CCOCC3)C(=C/c3ccccc3)/CC2)n1	-	32	.	-	-
CC1(C)Cc2ccccc2-c2nc(NCCO)n(-c3ccccc3)c(=O)c21	173	-	.	-	-
O=c1cc(-c2ccccc2)nc2c(-c3ccccc3)c(C(F)(F)F)[nH]n12	+	-	-	-	-
SMILES	Mtb FBA inh	GDH-TPI inh	Mtb hypoxia rep	Mtb betalactam	VHR inh abs
Cc1ccccc1CS(=O)(=O)CC(O)CN1CCCC1=O (configuration not stated)	+	-	-	-	-
C=CCn1c(O)c(N=NC(=O)CNC(=O)/C=C/c2ccc(OC)cc2)c2ccccc21	-	38	-	-	-
O=C(NCCCN1CCOCC1)c1cc(-c2ccc(F)cc2)nc2ccccc12	-	-	-	-	.
NC(=O)C1CCN(C(=O)c2ccc3ncsc3c2)CC1	-	-	.	.	.
O=C(CSc1nccc(=O)[nH]1)N1N=C2/C(=C/c3ccco3)CCCC2C1c1ccco1 (configuration not stated)	-	-	-	-	-
Oc1ccc(C[C@H]2CNC(=S)N2CC2CCCN2C[C@H](Cc2ccccc2)N2C[C@H](Cc3ccc(O)cc3)N(CCc3ccccc3)C2=S)cc1 (some centres not stated)	-	34	.	.	.
CCOC(=O)/C(C#N)=N/Nc1ccc(S(=O)(=O)Nc2cc(OC)nc(OC)n2)cc1	-	37.9	.	-	.
CCN(CC)c1ccc(/C=N/NC(=O)Cc2cccs2)c(O)c1	-	38	.	-	-
CCOC(=O)C1=C(O)C(=O)N(c2ccc(S(N)(=O)=O)cc2)C1c1cccc([N+](=O)[O-])c1 (configuration not stated)	-	32	-	-	-
COC(=O)c1c(C)[nH]c(C=NNc2ccccc2)c1C	.	.	-	.	.
O=C(NCC1CCCO1)c1cccc2c1C(=O)c1ccc(N3CCOCC3)cc1S2(=O)=O (configuration not stated)	.	.	-	.	.
O=c1cc(Cl)nc2ccccn12	-	-	-	.	.
COc1ccc(S(=O)(=O)Nc2ccc3c(c2)C(=O)N(C(C)CO)CC(C)C(CN(C)C(=O)Nc2ccc4c(c2)OCO4)O3)cc1 (configuration not stated)	.	.	-	.	.
COc1cc(C=NNC(=O)c2ccncc2)c([N+](=O)[O-])cc1OC	.	.	-	.	.
CCCCCCCCC1=NCCc2c1[nH]c1ccccc21	-	-	-	-	-
CC(=NNC(=O)CCC(=O)Nc1ccccc1)c1cccs1	.	.	-	.	.
Cc1c(C)c2c(OCC(=O)N3CCC(C(N)=O)CC3)cc3c(c2oc1=O)CCC(C)(C)O3	+	-	.	-	-
CC[C@@]1(O)C(=O)OCc2c1cc1n(c2=O)Cc2cc3ccccc3nc2-1	.	.	.	-	-
Cc1ccc[n+](-c2[nH]c(=O)sc2C=NNC(=O)c2ccccc2[O-])c1	.	.	-	.	.
Cc1cccn2c(=O)c3cc(C(=O)NC4CCCC4)c(=N)n(C4CCCC4)c3nc12	+	-	.	-	-
CCC1(C)Cc2ccccc2-c2nc(NCCO)n(-c3ccccc3)c(=O)c21 (configuration not stated)	176	-	-	-	-
CC(C)(O)C1CC[C@@](C)(C2CC[C@]3(C)C2C(O)CC2[C@@]4(C)CCC(O)C(C)(C)C4C(OC4OC(CO)C(O)C(O)C4OC4OC(CO)C(O)C(O)C4O)C[C@]23C)O1 (some centres not stated)	.	.	-	.	.
CCNC(=S)N/N=C/c1ccc(C#N)cc1	-	38.8	.	-	-
O=C(c1ccco1)c1cn(CC(=O)N2CCCCCC2)c2ccccc12	-	38	.	-	-
Cc1cccc(N=NC(=S)NNc2cccc(C)c2)c1	+	-	-	.	.
SMILES	Mtb FBA inh	GDH-TPI inh	Mtb hypoxia rep	Mtb betalactam	VHR inh abs
Cc1c(C(=O)N2CCc3ccccc32)cnn1C	-	-	-	-	-
O=C(NN=Cc1ccc(F)cc1)c1ccccc1NS(=O)(=O)c1cccs1	-	-	-	-	.
COc1ccc(/C=N/NC(=O)c2cccc(NC(=O)c3ccccc3Cl)c2)c(OC)c1	-	31	.	-	-
CN(C)c1ccc(C=Nc2cnn(C)c2C(N)=O)cc1	-	35	.	-	-
N#Cc1ccccc1NC(=O)Nc1ccccc1	50	-	-	-	-
COC(=O)/C(C#N)=C/c1c(N2CCN(c3ccc(OC)cc3)CC2)nc2c(C)cccn2c1=O	-	-	-	-	-
Cc1csc2ncc(C(=O)N3CCCc4ccccc43)c(=O)n12	-	36.5	-	-	-
CC(=NNP(=S)(c1ccccc1)c1ccccc1)c1ccc(O)cc1O	.	.	-	.	.
Cn1c(N)c(C(=O)COC(=O)C2CCCN2S(=O)(=O)c2ccc(Cl)cc2)c(=O)n(C)c1=O (configuration not stated)	.	.	-	.	.
CCOC(=O)C(C)n1cnc2c(oc3ccccc32)c1=O (configuration not stated)	-	-	-	-	51
O=C(Nc1ccc(NC(=O)C2CCCCC2)nc1)c1ccccn1	-	-	-	-	57

Screening results from PubChem.
